PubChem BioAssay AID1159580 (chemical genetic matrix, 2015)
Out of some 5,500 compounds screened, about 2,000 (36%) were called active. Inconclusive results (about 18%) are left out. No stated cut-off is given here; in the data, active means normalized growth mostly below about 0.91 (no sharp cut-off); inconclusive means no clear call, values can overlap the other calls; inactive means mostly above about 0.92. This is one part of the list.

Assay: chemical genetic growth profiling, strain panel (AID 1159580);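 further: tested at 20 µM; growth read once vehicle control cultures reached saturation at 30 °C; 1 = growth at the plate median or of vehicle wells; lower values mean less growth of the strain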
Conditions: S. cerevisiae deletion strains, growth OD

Measured: normalized growth

N=c1ccn2c(n1)OC1C(O)C(CO)OC12 (stereo unspecified)
inactive: locus YAL021C, strain ccr4, active compounds read low 1.01 | locus YAL026C, strain drs2, active compounds read low 1.02 | locus YAL030W, strain snc1, active compounds read low 0.991 | locus YBL061C, strain skt5, active compounds read low 1.01 | locus YBR009C, strain hhf1, active compounds read low 1.01 | locus YBR023C, strain chs3, active compounds read low 0.995 | locus YBR171W, strain sec66, active compounds read low 1.01 | locus YBR231C, strain swc5, active compounds read low 1.01 | locus YBR279W, strain paf1, active compounds read low 1.01 | locus YCL011C, strain gbp2, active compounds read low 1.01 | locus YCL016C, strain dcc1, active compounds read low 1 | locus YCL061C, strain MRC1, active compounds read low 0.986 | locus YCL069W, strain vba3, active compounds read low 1.01 | locus YCR088W, strain abp1, active compounds read low 1.01 | locus YDL005C, strain med2, active compounds read low 0.986 | locus YDL040C, strain nat1, active compounds read low 0.986 | locus YDR001C, strain nth1, active compounds read low 1.01 | locus YDR069C, strain doa4, active compounds read low 1.01 | locus YDR137W, strain rgp1, active compounds read low 1.02 | locus YDR159W, strain sac3, active compounds read low 1 | locus YDR195W, strain ref2 0.976 | locus YDR297W, strain sur2, active compounds read low 0.986 | locus YDR334W, strain swr1, active compounds read low 1 | locus YDR335W, strain msn5, active compounds read low 1 | locus YDR392W, strain spt3, active compounds read low 1.01 | locus YEL003W, strain gim4, active compounds read low 1 | locus YEL037C, strain rad23, active compounds read low 0.995 | locus YEL061C, strain CIN8 (second series), active compounds read low 1.01 | locus YER015W, strain faa2, active compounds read low 1.01 | locus YER016W, strain bim1, active compounds read low 1 | locus YER111C, strain swi4, active compounds read low 0.981 | locus YER155C, strain BEM2 (second series), active compounds read low 1.01 | locus YFR010W, strain ubp6, active compounds read low 0.998 | locus YGL167C, strain pmr1, active compounds read low 1 | locus YGL173C, strain kem1, active compounds read low 0.996 | locus YGL227W, strain vid30, active compounds read low 1.02 | locus YGL240W, strain doc1, active compounds read low 0.978 | locus YGL253W, strain hxk2, active compounds read low 1 | locus YHR013C, strain ard1, active compounds read low 1.01 | locus YHR027C, strain rpn1, active compounds read low 1.01 | locus YHR142W, strain chs7, active compounds read low 1.01 | locus YJL092W, strain hpr5, active compounds read low 1.01 | locus YJL095W, strain BCK1 (second series), active compounds read low 1 | locus YJL115W, strain asf1, active compounds read low 1.01 | locus YJL129C, strain trk1, active compounds read low 1.02 | locus YJL154C, strain vps35, active compounds read low 1 | locus YJL164C, strain tpk1, active compounds read low 1 | locus YJL166W, strain qcr8, active compounds read low 0.982 | locus YKL160W, strain elf1, active compounds read low 1 | locus YKR026C, strain gcn3, active compounds read low 1.02 | locus YKR091W, strain srl3, active compounds read low 1 | locus YLL001W, strain dnm1, active compounds read low 0.998 | locus YLL026W, active compounds read low 1 | locus YLL041C, strain sdh2, active compounds read low 1 | locus YLR027C, strain aat2, active compounds read low 1.01 | locus YLR221C, strain rsa3, active compounds read low 0.993 | locus YLR258W, strain gsy2, active compounds read low 1.01 | locus YLR262C, strain YPT6 (second series), active compounds read low 1.02 | locus YLR320W, strain mms22, active compounds read low 1.01 | locus YLR342W, strain FKS1, active compounds read low 1.01 | locus YLR357W, strain rsc2, active compounds read low 0.946 | locus YLR370C, strain arc18, active compounds read low 1.01 | locus YLR384C, strain iki3, active compounds read low 1 | locus YML120C, strain ndi1, active compounds read low 0.993 | locus YMR058W, strain fet3, active compounds read low 0.998 | locus YMR125W, strain sto1, active compounds read low 0.995 | locus YMR129W, active compounds read low 0.987 | locus YMR205C, strain PFK2, active compounds read low 1.01 | locus YMR231W, strain pep5, active compounds read low 1.01 | locus YNL071W, strain lat1, active compounds read low 1.02 | locus YNL209W, strain ssb2, active compounds read low 1 | locus YNL248C, strain rpa49, active compounds read low 1.01 | locus YNL322C, strain KRE1 (second series), active compounds read low 1.01 | locus YNR049C, strain mso1, active compounds read low 1 | locus YOR001W, strain rrp6, active compounds read low 1.01 | locus YOR070C, strain gyp1, active compounds read low 1.01 | locus YOR080W, strain dia2, active compounds read low 0.996 | locus YOR083W, strain WHI5, active compounds read low 1.01 | locus YOR106W, strain vam3, active compounds read low 1.02 | locus YOR265W, strain rbl2, active compounds read low 0.993 | locus YOR270C, strain vph1, active compounds read low 1.04 | locus YOR290C, strain snf2, active compounds read low 1.01 | locus YPL051W, strain arl3, active compounds read low 1 | locus YPL078C, strain atp4, active compounds read low 0.996 | locus YPL106C, strain sse1, active compounds read low 0.981 | locus YPL240C, strain hsp82, active compounds read low 1.02
